Data on 168 variants can be found in the emibetuzumab library of Makowski et al. (2022).

Sequences and labels used below:
B1: VH:VL chains; a variant is named by its letters at X, in order (parent)
chain 1: QVQLVQSGAEVKKPGASVKVSCKASGYTFTDYXMHWVRQAPGQGLEWMGXVNPNXXXTTYNQKFEGRVTMTTDTSTSTAYMELRSLRSDDTAVYYCARXNXLDXWGQGTTVTVSS
chain 2: DIQMTQSPSSLSASVGDRVTITCSVSSSVSSIYLHWYQQKPGKAPKLLIYSTSNLASGVPSRFSGSGSGTDFTLTISSLQPEDFATYYCQVYSGYPLTFGGGTKVEIK

The list shows a part of the results. How many sequences the whole screen found active is unknown.

The assay covers variants of B1. As to the kind of experiment: yeast display scFab, FACS + sequencing. Particulars: with MET. The method, boiled down: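 A heavy-chain CDR mutant scFab library on yeast was enriched magnetically with HGFR-Fc-coated Protein A beads for two rounds and then by FACS after labelling with 1 nM HGFR-Fc and anti-Myc in PBSB with 1% milk for 3 h at room temperature, gating the top 50% antigen-positive cells. Antigen binding was judged positive if a sequence turned up in both antigen-positive deep-sequencing samples and negative if it turned up only in the input.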
On to YTGGADAV, for which the antigen binding call was “no binding”.
Turning to YKGRGSLF, the antigen binding call is given as “binds”.
As to YKARSALF, the antigen binding call was “binds”.
Consider VKGRASGF, for which the antigen binding call was “no binding”.
With YKGRGALF the entry was “binds”; with VKGRGSLF, “binds”.
Turning to DGARGALF, the antigen binding call is recorded as “no binding”.
DAGGADWA: the antigen binding call was “no binding”.
As to SARTDFWF chain 1 K19N, the antigen binding call is recorded as “no binding”.
Regarding ATKTAFVS chain 1 M34I, the antigen binding call is “no binding”.
With SEAGDAVV the entry was “no binding”; with VTTRADVY, “no binding”; with FKGEGAGV, “no binding”.
Turning to FRGESAGV, the antigen binding call is “binds”.
For FRGESAGS, the antigen binding call is recorded as “binds”.
The result for DAKENDVF reads “no binding”; that for VEGTSDLS, “no binding”; that for YTTGGDGA, “no binding”.
Consider YRTGGSGA, for which the antigen binding call is reported as “binds”.
The result for YAKADSGA reads “no binding”; that for FARKGSGA, “no binding”.
With YRRKGSGA, the antigen binding call is listed as “binds”.
As for YRKGSSGA, the antigen binding call is reported as “binds”.
Consider YTKRSSGA, for which the antigen binding call is given as “no binding”.
For YRKGGSGA, the antigen binding call was “binds”.
The result for VKTGGAGA reads “no binding”.
On to YKTGGSGA, for which the antigen binding call is reported as “binds”.
Take DATGGSGA: the antigen binding call was “no binding”.
As to YRGKASWD, the antigen binding call is “binds”.
As to DAGTGSWD, the antigen binding call was “no binding”.
For YRGRDSWD, the antigen binding call is on record as “binds”.
With YRGRSSWD the entry was “binds”.
For VTTKSSSA, the antigen binding call is on record as “no binding”.
For the variant ATATADWA, the antigen binding call is listed as “no binding”.
As for DKRKGVAF, the antigen binding call is on record as “no binding”.
With VRTEDFGV, the antigen binding call is on record as “no binding”.
Take VRAGDSSV: the antigen binding call is reported as “binds”.
For the variant VEAGDSWV, the antigen binding call is “no binding”.
In the case of VTGTASSV, the antigen binding call is listed as “no binding”.
As to VRAGDDGV, the antigen binding call is “no binding”.
Consider VRAEGSSV, for which the antigen binding call is reported as “binds”.
On to VRTEDDWV, for which the antigen binding call is listed as “no binding”.
VRRKSSSV: the antigen binding call is on record as “binds”.
The result for VTEEGSSV reads “no binding”; that for VRTEDSSV, “binds”; that for VKGRASSV, “no binding”.
VETEGSSV: the antigen binding call is on record as “no binding”.
With VETEGDGV the entry was “no binding”.
The result for ATGANAGD reads “no binding”; that for AETGASLS, “no binding”; that for DTKAADWV, “no binding”.
Regarding SGRGNALD, the antigen binding call is “no binding”.
With DRRRGALD the entry was “binds”; with DATGGALD, “no binding”; with SRRRGALD, “binds”.
Take DREGGVSD: the antigen binding call is “no binding”.
On to SAREGALD, for which the antigen binding call was “no binding”.
Take VTATADWA: the antigen binding call is given as “no binding”.
Take VKGRADWD: the antigen binding call is given as “no binding”.
For the variant SEEEGAGD, the antigen binding call is reported as “no binding”.
For the variant VAGTGDGV, the antigen binding call is reported as “no binding”.
Consider YRGKDALA, for which the antigen binding call is “binds”.
VRRKDFLA: the antigen binding call is “no binding”.
For the variant YRRKDALA, the antigen binding call is “binds”.
On to YRAKDALA, for which the antigen binding call is on record as “binds”.
For YAKRDALA, the antigen binding call is recorded as “no binding”.
With DTTGSDWV the entry was “no binding”; with VAGTGDVY, “no binding”; with VKGRSVGY, “no binding”.
The result for VRGRGVGY reads “binds”; that for YRGRDVGY, “no binding”; that for YRGRGVGY, “binds”.
As for VTGEDDWY, the antigen binding call is listed as “no binding”.
With DTKAADVA the entry was “no binding”; with SEARSDGY, “no binding”; with YAGRGDAD, “no binding”.
Take YKGRGFGD: the antigen binding call was “binds”.
Take YGGRGDAD: the antigen binding call is given as “no binding”.
YKGRGDGD: the antigen binding call was “binds”.
For the variant SAGRGYGD, the antigen binding call is listed as “no binding”.
Regarding YKGRGDAD, the antigen binding call is on record as “binds”.
As for YKGRGYGD, the antigen binding call is “binds”.
In the case of YKGADFGD, the antigen binding call is given as “no binding”.
With YKGKGFGD, the antigen binding call is recorded as “no binding”.
With YKGRGYAD the entry was “no binding”.
On to YEGGGDVA, for which the antigen binding call is “no binding”.
For VGAEGVWS chain 1 G66S, the antigen binding call was “no binding”.
The result for VEGGGDVD reads “no binding”; that for VAGAGDSV, “no binding”.
YAGRGDLV: the antigen binding call is recorded as “no binding”.
The result for YAGRGDVD reads “no binding”; that for YAGRGDLD, “binds”; that for VKTGGDGD, “no binding”.
Consider YAGRGVGD, for which the antigen binding call is given as “no binding”.
Regarding YKGKGDGD, the antigen binding call was “binds”.
Take YKGRGVGD: the antigen binding call is reported as “binds”.
Regarding VEEEDYSS, the antigen binding call is recorded as “no binding”.
FAAKTAAA: the antigen binding call is given as “no binding”.
Consider FRARSAAA, for which the antigen binding call is recorded as “binds”.
With FRKGGAAA the entry was “binds”.
Regarding FRAGGAAA, the antigen binding call is recorded as “binds”.
Turning to DRGRDAGA, the antigen binding call is “no binding”.
With YRGRSAGA, the antigen binding call was “binds”.
YRGGSAGA: the antigen binding call is reported as “binds”.
With VKGRADWY, the antigen binding call is given as “no binding”.
Regarding VKTGGAWY, the antigen binding call is “no binding”.
In the case of VKGRGSWY, the antigen binding call is “binds”.
Regarding VKGRGFWY, the antigen binding call is given as “no binding”.
In the case of VKGRGAWY, the antigen binding call is reported as “binds”.
As to VAAAGAAV, the antigen binding call is “no binding”.
For YKTRGSLD, the antigen binding call is recorded as “binds”.
With DKEGGSAD the entry was “no binding”; with DKTGDSAD, “binds”; with YKTRGSAD, “binds”.
YKTRSSAD: the antigen binding call is recorded as “binds”.
As to DKKEDSAD, the antigen binding call is given as “no binding”.
In the case of VKKESDSY, the antigen binding call is on record as “no binding”.
Regarding YAREDDGA, the antigen binding call was “no binding”.
Turning to YRRGGSVD, the antigen binding call is given as “binds”.
Take YRRGTSVD: the antigen binding call was “binds”.
On to ARRGGSVD, for which the antigen binding call is “no binding”.
As for DATGGDWA, the antigen binding call is on record as “no binding”.
As for YRRRGVGA, the antigen binding call was “binds”.
As for YRRRGFGA, the antigen binding call is recorded as “binds”.
With YRRRGSGA the entry was “binds”; with YARRGDGA, “no binding”.
Take ARRRGSGA: the antigen binding call is recorded as “no binding”.
As to YRRRGAGA, the antigen binding call was “binds”.
On to YARADDSA, for which the antigen binding call is listed as “no binding”.
As for DTTGSSGV, the antigen binding call is recorded as “no binding”.
VEAGDDAA: the antigen binding call was “no binding”.
Consider VKGRADLV, for which the antigen binding call is “no binding”.
With VKGRGVGY the entry was “no binding”.
With YTGTSDWY the entry was “no binding”; with VEGRGDGY, “no binding”; with VKGKDVGY, “no binding”.
In the case of DAGRGDGY, the antigen binding call is recorded as “no binding”.
The result for DEGRGDWY reads “no binding”; that for VKGRGAGY, “binds”.
Take YKGRGDWY: the antigen binding call is “binds”.
Regarding YKGRGDGY, the antigen binding call is “binds”.
With YKGRGVGY the entry was “binds”.
For DKEGGDAS, the antigen binding call is “no binding”.
On to DKEGGDVA, for which the antigen binding call is “no binding”.
For DTAEDFGV, the antigen binding call is “no binding”.
YKGRGAGY: the antigen binding call is listed as “binds”.
For the variant VGGTSDVF, the antigen binding call is reported as “no binding”.
The result for DGGKNDGS reads “no binding”; that for DTKRTAGD, “no binding”; that for YRRRGVGS, “binds”.
For YRRRGYGD, the antigen binding call is listed as “binds”.
With YRREGAGD the entry was “binds”.
With YRRRGAGD, the antigen binding call is recorded as “binds”.
Turning to VTGEDDVA, the antigen binding call was “no binding”.
Turning to DEGGTDVD, the antigen binding call is “no binding”.
On to DRGGDDLV, for which the antigen binding call is “no binding”.
With DARGGDVY, the antigen binding call is on record as “no binding”.
YRRRGDGD: the antigen binding call is listed as “binds”.
Turning to YRRRGVGD, the antigen binding call is reported as “binds”.
The result for SEARSDVF reads “no binding”; that for DARGGDWV, “no binding”; that for YTRGAAGV, “no binding”.
Turning to DRRGDDGV, the antigen binding call is reported as “no binding”.
With ARRGAAGV, the antigen binding call is “no binding”.
With YRRGASGV, the antigen binding call was “binds”.
Turning to YAGGDSGV, the antigen binding call is listed as “no binding”.
The result for YRRGDSGV reads “binds”; that for DARADSLV, “no binding”.
